# The source made the active and inactive calls.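 The calls were made as follows: active = cell killing with a fitted half-maximal concentration no more than twice the top valid dose used; inconclusive = flat curve with a moderate signal drop, or poor fit; inactive = the rest.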
# Assay: HepG2 cell cytotoxicity, dose response, cytotoxicity control, plate reader, dry powder, set 7 (AID 743313)
# Details: HepG2 viability, ATP luminescence (CellTiter-Glo), 72 h; series mostly up to 26 µM; activity change, negative = cytotoxicity: at the top concentration
SMILES,"activity change, negative = cytotoxicity",outcome
Cc1ccc(C)c(OCCn2c(=S)[nH]c3ccccc32)c1,-18.1% (inactive),
Cc1ccc(C(C)C)c(OCCn2c(=S)[nH]c3cccc(Cl)c32)c1,-14.8% (inactive),
Fc1ccc2c(c1)[nH]c(=S)n2CCOc1ccccc1,,inactive
CCOc1ccc(OCCn2c(=S)[nH]c3ccccc32)cc1,-11.2% (inactive),
COCc1nc2ccccc2n1CCOc1ccc(C(C)(C)C)cc1,-11.4% (inactive),
CC(C)c1ccc(OCCn2c(=S)[nH]c3ccccc32)cc1,-24% (inactive),
Cc1ccc(OCCn2c(=S)[nH]c3ccccc32)c(C(C)C)c1,,inactive
Cc1cccc(OCCn2c(=S)[nH]c3c(F)cccc32)c1,,inactive
Cc1ccc(C(C)C)c(OCCn2c(=S)[nH]c3c(C)cccc32)c1,-17.4% (inactive),
CC(C)(C)c1ccccc1OCCn1c(=S)[nH]c2ccccc21,-9.42% (inactive),
Fc1cccc2c1[nH]c(=S)n2CCOc1ccccc1,,inactive
CC(C)c1ccccc1OCCn1c(=S)[nH]c2ccccc21,-18.4% (inactive),
Cc1ccc(C(C)C)c(OCCn2c(=S)[nH]c3ccc(Cl)cc32)c1,-7.22% (inactive),
CSc1nc2ccccc2n1CCOc1cc(C)ccc1C(C)C,-10.2% (inactive),
Cc1ccc(OCCn2c(=S)[nH]c3ccccc32)c(C)c1,-11.8% (inactive),
Cc1ccc(OCCn2cnc3ccccc32)cc1,-8.55% (inactive),
Cc1ccccc1OCCn1c(=S)[nH]c2ccccc21,-15.7% (inactive),
Cc1ccc(C(C)C)c(OCCn2c(=S)[nH]c3cccc(F)c32)c1,-19.6% (inactive),
Cc1ccc(OCCn2c(SCCO)nc3ccccc32)c(C(C)C)c1,-26.3% (inactive),
S=c1[nH]c2cccc(Cl)c2n1CCOc1ccccc1,,inactive

# From PubChem BioAssay AID743313 (Broad Institute, 2014)
